Data: the supplement of paper PMC6555819

Assays:
Assay in all cases: PBM binding z-score (relative to random genomic background probes); higher = stronger binding; sequences stand for … in GC…GCGATTGACAGCGTAGAATGAAGG
[1] = system: RARg:RXRa (NR concentration 270 nM, RXRa partner concentration 90 nM)
Method in brief: (§1)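 Probes were double-stranded and carried 34-nt variable regions with direct-repeat seeds, single-nucleotide variants, half-site ablations and random human genomic background sequences, printed on custom Agilent 4×180K protein-binding microarrays. Arrays were incubated 1 h with ligand-free nuclear receptor dimers in PBS pH 7.4, 2% milk, 0.02% Triton X-100, 1 mM DTT, 0.2 mg/mL BSA and 0.4 mg/ml salmon testes DNA. Antibodies against each partner (one per run) detected binding, and scanned fluorescence was regression-normalized. Binding z-scores use the random background probes as reference.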

[2] = system: RARg homodimer (NR concentration 270 nM)
Method in brief: as §1

[3] = system: RXRa DBDmut IVT, anti-RXR (DBD mutation: RXRa K156A/R161A, NR concentration 90 nM)
Method in brief: as §1

[4] = system: RXRa homodimer (NR concentration 180 nM)
Method in brief: as §1

[5] = system: THRa:RXRa (NR concentration 90 nM, RXRa partner concentration 90 nM)
Method in brief: as §1

[6] = system: THRa homodimer (NR concentration 90 nM)
Method in brief: as §1

[7] = system: VDR homodimer (NR concentration 270 nM)
Method in brief: as §1

| Sequence | PBM binding z-score [1] | PBM binding z-score [2] | PBM binding z-score [3] | PBM binding z-score [4] | PBM binding z-score [5] | PBM binding z-score [6] | PBM binding z-score [7] |
| --- | --- | --- | --- | --- | --- | --- | --- |
| CCTACTGGGCCAAAGGTGATTGATTCCAATGCTC | 0.547 | 0.234 | -0.2 | 0.624 | 0.0559 | -0.0264 | 0.165 |
| CCTGCTAGGTCATGGTCAGCGAATCTACAGTATG | 4.05 | 4.93 | 1.92 | 3.09 | 2.9 | 1.16 | 0.226 |
| CCTACTGGGCCAAAAAGGTCATTGATGCCGATAA | 4.72 | 4.42 | 0.661 | 5.23 | 3.12 | 0.474 | 2.01 |
| CCTACTGGACCAAGGTCATTGATCAGTCAAAGCA | 3.7 | 2.94 | 1.91 | 3.39 | 3.43 | 2.69 | 3.61 |
| TCTAGTTGGTCACGGAGGACACACACGACGGGTA | 1.55 | 2.32 | 0.501 | 0.864 | 1.83 | 1.27 | 0.76 |
| AGAATGAGGTTAAACGTAGATCAGGGAAGAAAGT | 2.9 | 1.54 | 2.08 | 3.22 | 2.55 | 0.549 | 1.04 |
| TTGCCTAGGTCATTGGGCCAGTATAGTACGCATC | 3.73 | 4.22 | 1.9 | 2.8 | 2.89 | 1.05 | 1.14 |
| CAAACTAGGTCAAGAGGTCAAAGTTCGCTTCCCG | 8.33 | 7.43 | 3.49 | 8.33 | 4.67 | 2.78 | 5.53 |
| CTATGTAGGTTACGGGGGTCATTCAGTTTGAAAG | 5.91 | 4.59 | 2.61 | 6.14 | 4.12 | 2.03 | 5.93 |
| CTCGAAAGGTCGTGCTCAGATGAGTATACCAAAC | 4.06 | 3.84 | 1.66 | 4.62 | 2.22 | -0.171 | 1.15 |
| ACTTACGGCTCAACGAGGTTATAGCACGCGTATA | 0.411 | 0.49 | 0.343 | 0.9 | 1.33 | 0.562 | 0.756 |
| CGAACTAGGTCGAGGACAGTGAATCTCCGCACGC | 0.749 | 1.36 | 0.54 | 0.381 | 2.11 | 1.45 | 0.0594 |
| GGAACGAGGGCAAAGTTCATAGCATCTGTCGACG | 5.71 | 3.92 | 3.54 | 6.27 | 3.03 | 0.017 | 4.43 |
| TTACCAAGGTGAACGGTCGTTGATGCACGCCTTG | 0.796 | 0.84 | -0.078 | 1.24 | 1.93 | 0.872 | -0.356 |
| ATATGTAGGTTAGGGGTCATTCAGGTTGGTTCGC | 5.63 | 4.38 | 2.85 | 7.75 | 3.99 | 2.88 | 6.78 |
| CAAACTAGTTCAAGAGGTCAAAGTCCGCTTCCCG | 6.53 | 5.81 | 3.18 | 7.43 | 3.77 | 1.92 | 4.98 |
| CCTTACGGGTCAAGGTTATAGCCCGGGTGGTACG | 5.05 | 5.24 | -0.0321 | 5.76 | 3.1 | 0.694 | 1.24 |
| GATACAGGGTCGGCTAGAGGCCAGAGTATGGAAA | 4.14 | 1.5 | -0.0719 | 1.49 | 1.22 | -0.62 | 0.35 |
| CCTTACGGGTCACTCCAGGTTATATCATCGGAGT | 4.35 | 4.43 | 1.46 | 4.17 | 5.19 | 0.814 | 1.49 |
| CTATGTGGGTTAAGGGGGTCATTCAGTTTGAAAG | 5.36 | 4.42 | 3.34 | 6.11 | 4.29 | 3.69 | 6.5 |
| CCTACTGGGCCAAAGAGGTCATTGATGCCGATAA | 4.01 | 3.31 | 1.39 | 4.45 | 3.35 | 0.927 | 3.97 |

| Sequence | PBM binding z-score [1] | PBM binding z-score [2] | PBM binding z-score [3] | PBM binding z-score [4] | PBM binding z-score [5] | PBM binding z-score [6] | PBM binding z-score [7] |
| --- | --- | --- | --- | --- | --- | --- | --- |
| ATCGAAAGGTCGACGCGGTGAGTATACACCGTTT | 4.07 | 4.09 | 1.12 | 3.83 | 1.97 | -0.506 | 0.391 |
| ACTCGGAGGACAAAGGTCAGGGCTACGCCAGTGA | 6.45 | 5.95 | 0.934 | 6.71 | 3.63 | 1.02 | 1.33 |
| AATAAAGGGTCATCGTAGGCCAGAGTACGCACAG | 6.49 | 6.51 | 3.4 | 6.51 | 4.49 | 0.425 | 3.62 |
| CCTACTGGGCCATTCAGAGGTCAATGATCATATG | 4.55 | 3.43 | 0.406 | 3.05 | 2.97 | 1.32 | 1.44 |
| CAAACCAGGTCAAGAGGTCAAAGTCCGCTTCCCG | 8.29 | 7.56 | 3.21 | 8.5 |  | 3.54 | 5.13 |
| CCTTACGGGTCACTCCAGGTCATAGCATCGGAGT | 5.28 | 5.41 | 1.08 | 5.06 |  | 3.03 | 2.49 |
| ATATGTAGGTTACCTGGGGTCATTCAGACTAGGC | 4.46 | 3.44 | 1.99 | 5.78 |  | 3.39 | 5.34 |
| AATACAGGGTCATCTTAGGCCAGAGTACGCACAG | 5.61 | 5.2 | 3.85 | 6.42 |  | 2.11 | 3.76 |
| CGAACTAGGTCATCCAGGTCAGTGAATACATTGA | 4.85 | 5.61 | 2.52 | 3.47 | 4.21 | 2.83 | 3.77 |
| CGAACGAGGTCATTGACAGGACAGTGAATAGTAA | 7.11 | 6.33 | 4.84 | 7.11 | 4.06 | 2.45 | 5.66 |
| CGAACAAGGTCATTGACAGGACAGTGAATAGTAA | 6.27 | 5.95 | 4.45 | 5.53 | 3.96 | 2.16 | 3.2 |
| AGAATGAGGTTACCAAAGGTCAGGGAAACGCTTG | 6.29 | 5.66 | 1.72 | 7.02 |  | 2.11 | 1.92 |
| AGTCAAAGTTCATCTAGGTAACATAAGATATGCT | 5.69 | 6.1 | 4.79 | 4.84 | 3.19 | 0.324 | 5.55 |
| CGTCCAAGGTCACGGTCAGTGAAAGAGACTCGAA | 7.19 | 8.03 | 4.12 | 7.6 | 4.29 | 3.63 | 2.8 |
| CATACAGGGTCGGCTAGGCCAGAGTAGGGACGGC | 0.866 | 1.16 | -0.309 | 0.983 | 0.966 | -0.41 | 0.745 |
| CGTCAAAGTTCAACTAAGGTTACGTAAAGCACGC | 6.64 | 7.26 | 4.73 | 6.03 |  | 2.2 | 4.89 |
| GGAACGAGGGCATTCGAGTTCATAGCATGGCGAT | 2.51 | 2.58 | 3.99 | 2.5 |  | -0.00454 | 8.72 |
| GCTTACAGGTCAAAGGTTATAGCATGAATAGAAT | 7.18 | 5.44 | 2.31 | 9.21 | 4.11 | 0.393 | 1.47 |
| TCTCGGAGGAAACGAAAGGTCAGAGCTCGACATC | 4.03 | 3.59 | 0.822 | 4.07 | 2.59 | 0.0929 | 0.612 |
| ATATGTAGGTTAACTGGGGTCATTCAGACTAGGC | 4.95 | 3.7 | 2.76 | 5.82 |  | 3.07 | 5.41 |
| CGTCCAAGGTCATATGAGGTCAGTGAAGACAGAT | 6.88 | 7.55 | 4.62 | 7.07 |  | 4.58 | 6.28 |

| Sequence | PBM binding z-score [1] | PBM binding z-score [2] | PBM binding z-score [3] | PBM binding z-score [4] | PBM binding z-score [5] | PBM binding z-score [6] | PBM binding z-score [7] |
| --- | --- | --- | --- | --- | --- | --- | --- |
| CCTACTGGGCCTAAGGTCATTGATTCCAATGCTC | 3.16 | 2.83 | 1.17 | 3.44 | 3.88 | 4.55 | 2.68 |
| ATCAAAAGGTCGAGGTGAGTATAGAGAAAGGGAA | 4.7 | 4.98 | 1.28 | 4.83 | 3.11 | 1.26 | 1.18 |
| TTACCAAGGTCAAGGTCGTTGATCCCTCTGTAGA | 6.48 | 6.91 | 3.27 | 6.84 | 4.38 | 3.6 | 4.9 |
| CCTACTGGGTCACGAAAGGTCATTGATTCAGTGA | 6.96 | 6.81 | 1.69 | 7.05 |  | 1.82 | 2.59 |
| ATCTCTAGGTTAAGATAGTTCAGTGAATGCAAAT | 1.73 | 1.87 | 0.534 | 1.14 | 1.81 | 0.578 | 0.933 |
| CCGAGTTGGTCAAGGTCACACACGCTATAGGTAC | 4.58 | 4.8 | 3.18 | 4.46 | 4.24 | 4.39 | 4.74 |
| CGTCCAAGGTCATAGGAGGTCAATGAAGACAGAT | 6.94 | 7.28 | 3.99 | 7.15 |  | 3.89 | 4.97 |
| GCTGCTAGTTCAACTGATGGTCAGCTAAAGCTCG | 1.93 | 1.07 | 1.97 |  | 0.297 | -0.498 | 0.327 |
| AATACAGGGTAACTAGGCCAGAGTAGGTACGAAT | 0.64 | 0.567 | -0.0804 | 0.664 | 0.631 | -0.0802 | 0.108 |
| TGAATGAGGTTAAATATCAGGGAACGTGGCGTCG | 2.18 | 1.43 | 1.95 | 2.84 | 2.38 | 0.583 | 1.02 |
| TATACAAGGTCAAAGGCCAGAGTACGAATGTCGA | 6.25 | 6.16 | 2.92 | 6.51 | 3.86 | 2.1 | 2.78 |
| CAAACTAGGTCACGAGAGGTCAAAGTCGAATGAC | 7.59 | 8.3 | 2.82 | 7.93 |  | 2.88 | 5.09 |
| CAAACCAGGTCACAGAGGTCAAAGTCCGTGCGTA | 7.52 | 7.53 | 4.06 | 8.5 |  | 3.92 | 8.47 |
| CCGAGTAGGTTACGAGGGGTCATTCAGTGCGAAT | 5.1 | 3.76 | 1.89 | 5.85 |  | 0.607 | 5.41 |
| CGAACGAGGTCATCCAGGACAGTGAATACATTGA | 6.67 | 6.52 | 4.86 | 7.28 |  | 3.83 | 6.44 |
| CTACCAAGGTCAACAAGGTCGTTGATTACTATTC | 6.87 | 6.92 | 4.65 | 6.84 |  | 3.68 | 7.86 |
| GCATATAGGTAATACAAGGTCAAAGTCCGATTGT | 3.39 | 2.81 | 1.43 | 3.97 |  | 3.05 | 2.68 |
| AATACAGGGTCATCGTAGGTCAGAGTACGCACAG | 6.41 | 5.81 | 3.75 | 6.77 |  | 2.38 | 4.46 |
| TAGCCTAGTTCATGCGGGCCAGTATAGTGTCGGC |  | 0.586 | 1.71 | 0.0808 |  | -0.684 | 1.56 |
| TGTCAAAGTTCAAAGGTTACGTAAGTATCCACAC |  | 6.76 | 4.3 |  | 4.44 | 0.193 | 4.2 |
